Inconclusive results are not listed. Calls of active or inactive are those of the source. How the source made its calls, unless noted: active means hit-call score of the fitted dose curve at least 0.9, where 1 is the maximum; inactive means score below 0.9.
Columns and labels:
[1] = molecular target: Retinoic acid receptor RXR-alpha (Homo sapiens) (UniProt P19793); assay: ATG_RXRa_TRANS: Attagene TRANS-FACTORIAL HepG2 Assay for human Retinoid X Receptor alpha (RXRa) (AID 2283012; active means hit-call score of the fitted dose curve at least 0.9, where 1 is the maximum)
Chain of Retinoic acid receptor RXR-alpha (Homo sapiens) (P19793 whole entry, looked up, the tested form may be a part): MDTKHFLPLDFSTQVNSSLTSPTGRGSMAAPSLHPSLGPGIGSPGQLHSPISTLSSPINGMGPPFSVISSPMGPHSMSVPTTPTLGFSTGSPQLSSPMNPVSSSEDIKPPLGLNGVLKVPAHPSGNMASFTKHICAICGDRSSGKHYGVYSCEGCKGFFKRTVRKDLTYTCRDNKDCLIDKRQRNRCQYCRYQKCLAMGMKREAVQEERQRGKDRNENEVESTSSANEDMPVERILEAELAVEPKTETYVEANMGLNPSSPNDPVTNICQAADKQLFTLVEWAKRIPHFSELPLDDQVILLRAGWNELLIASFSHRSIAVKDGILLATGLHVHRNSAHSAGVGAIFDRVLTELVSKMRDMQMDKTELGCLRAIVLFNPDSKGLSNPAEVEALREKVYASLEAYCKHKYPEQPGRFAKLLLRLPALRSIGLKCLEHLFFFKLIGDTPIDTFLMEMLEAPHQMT
Summary of the method: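 HepG2 cells transiently transfected with GAL4-UAS reporter units and chimeric RXRa-Gal4 protein, treated 24 h. Reporter mRNA measured by RT-PCR, fluorescent labelling, HpaI digestion and capillary electrophoresis. Induction fitted against DMSO.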

[2] = molecular target: human Thyroid Receptor alpha (THRa1), THRA (gene 7067) (UniProt P10827); assay: ATG_THRa1_TRANS: Attagene TRANS-FACTORIAL HepG2 Assay for human Thyroid Receptor alpha (THRa1) (AID 2283014; active means hit-call score of the fitted dose curve at least 0.9, where 1 is the maximum)
Chain of human Thyroid Receptor alpha (THRa1), THRA (gene 7067) (P10827 whole entry, looked up, the tested form may be a part): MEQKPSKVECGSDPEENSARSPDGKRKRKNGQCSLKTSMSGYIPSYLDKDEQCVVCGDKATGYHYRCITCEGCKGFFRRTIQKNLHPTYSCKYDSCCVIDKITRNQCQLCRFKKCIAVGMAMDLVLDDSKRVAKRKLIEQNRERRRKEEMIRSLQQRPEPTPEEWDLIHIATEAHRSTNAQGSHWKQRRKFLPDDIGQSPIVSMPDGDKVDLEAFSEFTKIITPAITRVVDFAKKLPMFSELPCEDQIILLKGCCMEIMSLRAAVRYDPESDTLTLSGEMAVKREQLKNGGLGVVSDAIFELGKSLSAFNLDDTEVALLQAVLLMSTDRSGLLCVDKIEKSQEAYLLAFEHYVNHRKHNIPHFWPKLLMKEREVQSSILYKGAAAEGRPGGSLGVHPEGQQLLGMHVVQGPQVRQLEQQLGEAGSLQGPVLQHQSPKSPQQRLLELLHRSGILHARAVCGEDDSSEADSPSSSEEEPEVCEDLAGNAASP
Summary of the method: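 Transcripts from GAL4-UAS-driven reporters, measured after 24 h compound exposure by RT-PCR plus capillary electrophoresis of 6-FAM-labeled fragments, were fitted for gain of signal relative to DMSO. Cells: transiently transfected HepG2 expressing NR-Gal4 chimeras.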

[3] = molecular target: human Vitamin D Receptor (VDR), VDR (gene 7421) (UniProt P11473); assay: ATG_VDR_TRANS: Attagene TRANS-FACTORIAL HepG2 Assay for human Vitamin D Receptor (VDR) (AID 2283022; active means hit-call score of the fitted dose curve at least 0.9, where 1 is the maximum)
Chain of human Vitamin D Receptor (VDR), VDR (gene 7421) (P11473 whole entry, looked up, the tested form may be a part): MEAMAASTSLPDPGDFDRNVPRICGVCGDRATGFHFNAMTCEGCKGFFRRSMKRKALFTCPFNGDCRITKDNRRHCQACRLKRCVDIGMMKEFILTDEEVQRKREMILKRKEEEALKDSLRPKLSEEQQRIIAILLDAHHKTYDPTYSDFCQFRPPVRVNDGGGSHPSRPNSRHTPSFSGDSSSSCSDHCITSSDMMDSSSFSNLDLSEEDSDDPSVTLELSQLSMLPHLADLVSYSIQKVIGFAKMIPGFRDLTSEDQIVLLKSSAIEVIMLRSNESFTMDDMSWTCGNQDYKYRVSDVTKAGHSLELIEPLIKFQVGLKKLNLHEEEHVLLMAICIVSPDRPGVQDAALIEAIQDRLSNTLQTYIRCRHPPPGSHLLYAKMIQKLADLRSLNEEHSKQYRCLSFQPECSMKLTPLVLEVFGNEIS
Summary of the method: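 Transactivation by an exogenous VDR-Gal4 chimera in transiently transfected HepG2 cells was measured as reporter transcript level 24 hours after chemical treatment. RT-PCR products were analysed by capillary electrophoresis and fitted in the positive direction relative to DMSO.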

[4] = read-out: E-selectin (Homo sapiens) (UniProt P16581); assay: BSK_3C_Eselectin: BioMAP Diversity Plus: 3C Assay for Eselectin Biomarker Activity (AID 2283015); conditions: primary human endothelial cells (HUVEC); actives raise or lower the signal
Summary of the method: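 E-selectin ELISA readout, fitted bidirectionally relative to DMSO, taken 24 h post-dosing in HUVEC cultures of the 3C system. Overt cytotoxicity tracked with sulforhodamine B staining of parallel wells.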

[5] = read-out: Interleukin-1 alpha (IL1a), IL1A (gene 3552); assay: BSK_BE3C_IL1a: BioMAP Diversity Plus: BE3C Assay for Interleukin-1 alpha (IL1a) Biomarker Activity (AID 2283016); conditions: primary human bronchial epithelial cells; actives raise or lower the signal
Summary of the method: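 Human primary bronchial epithelial cells, 24 h chemical exposure; IL-1a quantified by ELISA, fitted bidirectionally against DMSO. Cytotoxicity assessed in parallel by SRB total-protein staining at the time of measurement.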

[6] = read-out: Monocyte Chemoattractant Protein-1 (MCP1), CCL2 (gene 6347); assay: BSK_4H_MCP1: BioMAP Diversity Plus: 4H Assay for Monocyte Chemoattractant Protein-1 (MCP1) Biomarker Activity (AID 2283018); conditions: primary human endothelial cells (HUVEC); actives raise or lower the signal
Summary of the method: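 Human umbilical vein endothelial cells (4H system) exposed to chemicals for 24 h in 96-well format. MCP-1 measured by ELISA; bidirectional fitting against DMSO, with SRB total-protein staining in parallel cultures for cytotoxicity.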

[7] = read-out: Human Leukocyte Antigen - DR isotype (HLADR), HLA-DRA (gene 3122); assay: BSK_3C_HLADR: BioMAP Diversity Plus: 3C Assay for Human Leukocyte Antigen - DR isotype (HLADR) Biomarker Activity (AID 2283019); conditions: primary human endothelial cells (HUVEC); actives raise or lower the signal
Summary of the method: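 Bidirectional fitting against DMSO was applied to the HLA-DR ELISA signal from human umbilical vein endothelial cells, 24 h post-dose. Cytotoxicity came from parallel SRB total-protein staining; 3C proliferation was counted by SRB at 48 h.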

[8] = read-out: Interleukin-8 (IL8), CXCL8 (gene 3576); assay: BSK_3C_IL8: BioMAP Diversity Plus: 3C Assay for Interleukin-8 (IL8) Biomarker Activity (AID 2283020); conditions: primary human endothelial cells (HUVEC); actives raise or lower the signal
Summary of the method: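 Primary human umbilical vein endothelial cells were dosed for 24 h. IL-8 was quantified by ELISA and fitted bidirectionally against DMSO. Cytotoxicity was assessed in parallel cultures by SRB staining at 560 nm.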

[9] = read-out: Monokine induced gamma interferon (MIG), CXCL9 (gene 4283); assay: BSK_3C_MIG: BioMAP Diversity Plus: 3C Assay for Monokine induced gamma interferon (MIG) Biomarker Activity (AID 2283021); conditions: primary human endothelial cells (HUVEC); actives raise or lower the signal
Summary of the method: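 HUVEC primary endothelial cultures dosed with chemical; MIG quantified by ELISA at 24 h. Data fitted bidirectionally against DMSO control, with parallel SRB total-protein staining for cytotoxicity.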

[10] = BSK_3C_SRB: Viability Assessment in the BioMAP Diversity Plus: 3C Assay (AID 2283023); conditions: primary human endothelial cells (HUVEC);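 further: fitted both ways against DMSO so a hit may be signal rise or drop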
Summary of the method: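 Cytotoxicity readout in parallel HUVEC 3C cultures: after 24 h compound exposure, cells fixed with 10% TCA, stained with 0.1% SRB and read at 560 nm. Gain or loss relative to DMSO fitted.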

[11] = read-out: Matrix Metallopeptidase 1 (MMP1), MMP1 (gene 4312); assay: BSK_BE3C_MMP1: BioMAP Diversity Plus: BE3C Assay for Matrix Metallopeptidase 1 (MMP1) Biomarker Activity (AID 2283024); conditions: primary human bronchial epithelial cells; actives raise or lower the signal
Summary of the method: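 Human primary bronchial epithelial cells (BE3C system) dosed for 24 h; MMP-1 quantified by ELISA. Bidirectional fit against DMSO; cytotoxicity tracked in parallel cultures by SRB total-protein staining.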

[12] = BSK_3C_Vis: BioMAP Diversity Plus: 3C Assay for Morphology Visualization (AID 2283025); conditions: primary human endothelial cells (HUVEC);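 further: light microscopy image of cell morphology used as background control; fitted both ways so gain or loss versus DMSO counts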
Summary of the method: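 Human umbilical vein endothelial cell morphology was inspected by light microscopy 24 h after chemical dosing; scored bidirectionally relative to DMSO.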

[13] = read-out: Pselectin, SELP (gene 6403); assay: BSK_4H_Pselectin: BioMAP Diversity Plus: 4H Assay for Pselectin Biomarker Activity (AID 2283026); conditions: primary human endothelial cells (HUVEC); actives raise or lower the signal
Summary of the method: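 Primary human umbilical vein endothelial cells were treated 24 h, and cell-surface P-selectin was then quantified by ELISA. Bidirectional fit versus DMSO; cytotoxicity checked in parallel cultures by SRB total-protein staining.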

[14] = BSK_BE3C_SRB: Viability Assessment in the BioMAP Diversity Plus: BE3C Assay (AID 2283028); conditions: primary human bronchial epithelial cells
Summary of the method: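 Cytotoxicity read-out: SRB (0.1%) staining of TCA-fixed (10%) human lung bronchial epithelial cells, absorbance 560 nm, 24 h post-dosing. Curves fitted both directions relative to DMSO.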

[15] = read-out: Thrombomodulin, THBD (gene 7056); assay: BSK_3C_Thrombomodulin: BioMAP Diversity Plus: 3C Assay for Thrombomodulin Biomarker Activity (AID 2283029); conditions: primary human endothelial cells (HUVEC); actives raise or lower the signal
Summary of the method: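 Human umbilical vein endothelial cells were exposed to chemicals for 24 h; cell-surface thrombomodulin quantified by ELISA, with bidirectional fitting against DMSO baseline.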

[16] = read-out: Urokinase-type plasminogen activator receptor (uPAR), PLAUR (gene 5329); assay: BSK_4H_uPAR: BioMAP Diversity Plus: 4H Assay for Urokinase-type plasminogen activator receptor (uPAR) Biomarker Activity (AID 2283030); conditions: primary human endothelial cells (HUVEC); actives raise or lower the signal
Summary of the method: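 uPAR level read by ELISA on HUVEC cultures (BioMAP 4H) 24 h post-dosing, analyzed for gain or loss relative to DMSO. Parallel SRB staining assessed overt cytotoxicity.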

[17] = molecular target: human Retinoid X Receptor beta (RXRb), RXRB (gene 6257) (UniProt P28702); assay: ATG_RXRb_TRANS: Attagene TRANS-FACTORIAL HepG2 Assay for human Retinoid X Receptor beta (RXRb) (AID 2283013; active means hit-call score of the fitted dose curve at least 0.9, where 1 is the maximum)
Chain of human Retinoid X Receptor beta (RXRb), RXRB (gene 6257) (P28702 whole entry, looked up, the tested form may be a part): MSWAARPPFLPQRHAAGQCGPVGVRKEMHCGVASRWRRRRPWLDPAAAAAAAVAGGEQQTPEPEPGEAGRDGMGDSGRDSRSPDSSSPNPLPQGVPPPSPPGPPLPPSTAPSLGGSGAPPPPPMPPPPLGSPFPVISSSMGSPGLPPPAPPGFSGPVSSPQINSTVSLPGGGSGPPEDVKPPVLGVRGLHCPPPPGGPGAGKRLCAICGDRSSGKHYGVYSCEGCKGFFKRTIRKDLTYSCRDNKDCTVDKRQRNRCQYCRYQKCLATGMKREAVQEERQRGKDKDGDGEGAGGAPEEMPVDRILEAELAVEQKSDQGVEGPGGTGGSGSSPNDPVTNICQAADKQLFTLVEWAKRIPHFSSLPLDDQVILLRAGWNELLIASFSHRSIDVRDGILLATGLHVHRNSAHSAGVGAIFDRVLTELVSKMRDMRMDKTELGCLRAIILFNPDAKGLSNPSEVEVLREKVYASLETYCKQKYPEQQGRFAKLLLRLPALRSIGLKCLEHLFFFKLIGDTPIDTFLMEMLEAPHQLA
Summary of the method: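 HepG2 cells were transiently transfected with multiplexed GAL4-UAS reporters and a chimeric RXRb-Gal4 construct, then exposed for 24 h. Reporter mRNA was quantified by RT-PCR, FAM labeling, HpaI digestion and capillary electrophoresis; gain of signal was scored against DMSO.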

[18] = BSK_4H_SRB: Viability Assessment in the BioMAP Diversity Plus: 4H Assay (AID 2283027); conditions: primary human endothelial cells (HUVEC);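 further: cells exposed to compound for 24 h before staining; curves fitted both ways versus DMSO so AC50 may be loss or gain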
Summary of the method: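 Absorbance at 560 nm of SRB-stained total protein served as the viability read-out in confluent primary human umbilical vein endothelium 24 h after chemical treatment. Curves were fitted bidirectionally against DMSO as negative control.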

Measured: AC50

Chain of E-selectin (Homo sapiens) (P16581 whole entry, looked up): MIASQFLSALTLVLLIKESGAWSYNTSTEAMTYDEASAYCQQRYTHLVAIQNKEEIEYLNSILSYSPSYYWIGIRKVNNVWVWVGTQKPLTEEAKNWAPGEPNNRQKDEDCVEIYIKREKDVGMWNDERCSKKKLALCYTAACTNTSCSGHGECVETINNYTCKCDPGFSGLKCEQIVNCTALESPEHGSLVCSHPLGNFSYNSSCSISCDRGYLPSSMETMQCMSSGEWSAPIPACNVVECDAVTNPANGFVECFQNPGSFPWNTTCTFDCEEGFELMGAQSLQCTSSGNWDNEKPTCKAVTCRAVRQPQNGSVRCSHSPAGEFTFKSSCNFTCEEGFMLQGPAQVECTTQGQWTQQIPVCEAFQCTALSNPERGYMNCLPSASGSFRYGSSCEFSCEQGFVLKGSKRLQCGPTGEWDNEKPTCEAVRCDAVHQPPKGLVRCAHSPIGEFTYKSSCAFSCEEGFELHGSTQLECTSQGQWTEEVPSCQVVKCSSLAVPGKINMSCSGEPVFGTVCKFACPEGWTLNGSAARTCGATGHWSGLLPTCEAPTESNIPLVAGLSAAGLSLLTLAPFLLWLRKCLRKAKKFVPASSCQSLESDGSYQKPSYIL

CCCC(O)C(O)CO (centres undefined)
inactive: [1] | [2] | [3]

CC(C)(CO)[C@@H](O)C(=O)NCCC(=O)O
inactive: [1] | [2] | [3]

CCCCCC(C=O)=Cc1ccccc1
active: [4] 35.2 µM | [6] 27.8 µM | [7] 36.6 µM | [8] 28.8 µM | [10] 33.1 µM | [11] 0.096 µM | [12] 37.8 µM | [13] 32.7 µM | [16] 36.5 µM
inactive: [1] | [5] | [9] | [14] | [15]

C[C@H]1O[C@@H](O[C@H]2[C@@H](O)C[C@H](O[C@H]3[C@@H](O)C[C@H](O[C@H]4CC[C@@]5(C)[C@H](CC[C@@H]6[C@@H]5C[C@@H](O)[C@]5(C)[C@@H](C7=CC(=O)OC7)CC[C@]65O)C4)O[C@@H]3C)O[C@@H]2C)C[C@H](O)[C@@H]1O
inactive: [1] | [2] | [3]

CCCCCCCCCCCC(=O)OC[C@@H](O)[C@H]1OC[C@H](O)[C@H]1O
inactive: [1] | [17] | [3]

COC(=O)C=C(C)CCC=C(C)C
inactive: [1] | [2] | [3]

Clc1cc(Cl)c(-c2c(Cl)c(Cl)cc(Cl)c2Cl)cc1Cl
inactive: [1] | [2] | [9] | [11] | [14] | [15]
active: [4] 13.8 µM | [5] 1.98 µM | [6] 8.9 µM | [7] 15.2 µM | [8] 1.98 µM | [10] 15.8 µM | [12] 19.9 µM | [13] 10 µM | [18] 18.8 µM | [16] 17.4 µM

BrCc1cccc(Oc2ccccc2)c1
inactive: [1] | [2] | [3]

CCCCCCCCCCCCCCN(CCO)CCO
inactive: [1] | [2] | [3]

O=C1CCCC=CCCCCCCCCCC1
active: [1] 24.4 µM | [17] 12.1 µM
inactive: [3]

Reference: PubChem BioAssay (EPA / NIEHS)
